In PubChem BioAssay (NCI) one finds growth data, which are given here for 38 compounds.

Where “and” joins values, the source holds several entries; their conditions need not be identical. Equal entries are not always repeated. Compounds without any hit were thinned out: in the full panel of roughly 83,000, 20% have a hit.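 Values shown are percent growth following 48 h exposure of cells in 96-well plates to a single concentration of compound; below 10 was considered active.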 Calls of active or inactive are those of the source.

One assay concerns BT-549 breast. The experiment in a line: NCI-60 one-dose screen, 48 h (100 = growth as untreated, 0 = no growth, -100 = all killed). The conditions noted are these: 10 µM unless noted.
As to `O=C1C(c2c[nH]c3ccccc23)=C(c2coc3cc(Br)ccc23)C(=O)N1O`, the growth was 103% (inactive).

As to `O=C1Nc2ccccc2/C1=C/c1cccn1CCCCCn1c2ccccc2c(=O)c2ccccc21`, the growth was 65.5% (inactive).

In the case of `O=C(/C=C/c1ccc(Cl)s1)c1ccc(Cl)s1`, the growth was 103% (inactive).

In the case of `NC(N)=NC(N)=NCCCc1ccco1`, the growth is 115% (inactive).

As to `Cc1nc2sc(C(=O)Nc3cccc(Cl)c3C)c(N)c2cc1C(O)c1ccccc1` (centres undefined), the growth is 40.9% (inactive).

As to `COc1cc2ncnc(Nc3ccc(F)c(Cl)c3)c2cc1OCC(=O)N1CCCCC1`, the growth was 94.4% (inactive).

Take `S=c1nc(CS)[nH]c2ccccc12`: the growth is 101% (inactive).

With `O=C1/C(=C/c2cn(-c3ccccc3)nc2-c2ccccc2)SC(=S)N1c1ccccc1`, the growth is 98% (inactive).

With `O=C(c1ccc(Nc2nccc(NCCCNc3ccnc4cc(Cl)ccc34)n2)cc1)N1CCCCC1`, the growth is 64.9% (inactive).

Consider `O=C1/C(=C/c2cn(-c3ccccc3)nc2-c2ccccc2)SC(=S)N1c1ccc(Cl)cc1`, for which the growth is 78.2% (inactive).

Consider `COc1cc(/C=C2\C(=O)N(CCCCn3c4ccccc4c(=O)c4ccccc43)c3ccccc32)cc(OC)c1O`, for which the growth is 51.1% (inactive).

The subject of a further assay is MDA-MB-435 melanoma. The assay is described as above. The conditions noted are these: 10 µM unless noted.
As for `O=C(Nc1ccc(F)cc1)c1cc2cc(Nc3nc(-c4ccccc4)nc4ccccc34)ccc2oc1=O`, the growth is 108% (inactive).

Take `COC(=O)c1c2c(c(C)[n+]([O-])c1C)C(=O)C(NCCN1CCOCC1)=CC2=O`: the growth was 49.9% (inactive).

`COc1c(O)c(O)cc2c3c(oc12)CC(c1ccc2c(c1)OCO2)CC3=O` (centres undefined): the growth was 39.8% (inactive).

Take `O=C1CCCCN1CCCCC#Cc1cccc(C#Cc2cccnc2)c1`: the growth was 84.6% (inactive).

In the case of `Cc1ccc(-c2nc3nc(-c4ccc(Cl)cc4)nc(N4CCCNCC4)c3o2)cc1`, the growth is -81.1% (active).

As to `CC(=O)c1c(C)nc2ccccc2c1/C=C/c1cccc(C)c1`, the growth is 5.84% (active).

As to `CCOC(=O)C(=CCC(C)C)C(=O)OCC`, the growth was 99.7% (inactive).

Turning to `BrC1=C(Br)C(Br)(Br)C(Br)=C1Br`, the growth is 75.6% (inactive).

`COc1ccc(-c2csc(NC(=O)CN3CCN(CCO)CC3)n2)cc1NS(=O)(=O)c1cccc2c(N(C)C)cccc12`: the growth is 57.3% (inactive).

`Cc1nnc(NS(=O)(=O)c2ccc(N=Nc3ccc(N)nc3N)cc2)s1`: the growth was 115% (inactive) and 105% (inactive).

Take `CCCCCCCCCCCCCCCCCCn1cc(COc2ccc(C=O)cc2)nn1`: the growth was 109% (inactive).

As to `C=C(C)[C@@H]1CC[C@]2(C(=O)O)CC[C@]3(C)[C@H](CC[C@@H]4[C@@]5(C)CCC(N)C(C)(C)[C@@H]5CC[C@]43C)[C@@H]12` (some centres undefined), the growth was -51% (active).

Consider `Cc1ccc(-c2nc3nc(-c4ccc(Br)cc4)nc(N4CCCNCC4)c3o2)cc1`, for which the growth was 7.5% (active).

As to `O=C(Nc1ncc(Cc2cccc(C(F)(F)F)c2)s1)c1ccc2c(c1)OCCO2`, the growth was 3.47% (active).

`COCCn1cc(-c2nc(-c3cn(CCOC)c4ncccc34)cs2)c2ccccc21`: the growth was 108% (inactive).

Turning to `O=C(N=Nc1c(O)[nH]c2ccccc12)Nc1ccccc1Cl`, the growth was 84.5% (inactive).

Consider `CC1(C)C(N)=Nc2cc(OCCCN3Cc4ccc(OCCc5cn(CC(=O)N6CCC(CCN7CCCC7)CC6)nn5)cc4C3)c(OCC3CC3)cc21`, for which the growth is 102% (inactive).

Take `COc1ccc(CN2CCc3c(Cl)nc(N)nc3C2=O)c(OC)c1`: the growth is 1.81% [100 µM] (active).

Turning to `C=C(CNCCO)[C@@H]1CC[C@]2(CO)CC[C@]3(C)[C@H](CC[C@@H]4[C@@]5(C)CCC(NCCc6ccc(O)cc6)C(C)(C)[C@@H]5CC[C@]43C)[C@@H]12` (some centres undefined), the growth is -95.5% (active).

As for `COc1ccc2nc3cc(Cl)ccc3c(NCCCNCCC(C)O)c2c1` (centres undefined), the growth was -86.3% (active).

`Clc1ccc(CNc2ccc3nc(CCC4CCCCC4)[nH]c3c2)cc1`: the growth is 66.4% (inactive).

As for `Nc1n[nH]c2cccc(C#Cc3cccc(NC(=O)c4ccc(N5CCOCC5)c(C(F)(F)F)c4)c3)c12`, the growth was 19.2% (inactive).

For the compound `ON=C1CCCCCCCC1`, the growth was 103% (inactive) and 113% (inactive).

Consider `Cc1ccc(C(=O)Nc2ccc(CN3CCN(C)CC3)c(C(F)(F)F)c2)cc1C#Cc1cnc(N)cc1C#N`, for which the growth is -90.7% (active).

Regarding `COc1nc(=O)n(C2C=CC(=O)O2)cc1F` (centres undefined), the growth was 79% (inactive).

Turning to `OB(O)c1ccsc1-c1nc2ccc3[nH]ncc3c2c2c1CCCC2`, the growth is 27% (inactive).

On to `Cc1ccc(NC(=O)c2sc3nc(C)c(C(=O)c4ccccc4)cc3c2N)cc1`, for which the growth was 39.5% (inactive).

Regarding `O=C1C(c2c[nH]c3ccccc23)=C(c2coc3cc(Br)ccc23)C(=O)N1O`, the growth was 103% (inactive).

Turning to `O=C1Nc2ccccc2/C1=C/c1cccn1CCCCCn1c2ccccc2c(=O)c2ccccc21`, the growth is 93.6% (inactive).

With `O=C(/C=C/c1ccc(Cl)s1)c1ccc(Cl)s1`, the growth is 87.8% (inactive).

For `NC(N)=NC(N)=NCCCc1ccco1`, the growth was 110% (inactive).

On to `Cc1nc2sc(C(=O)Nc3cccc(Cl)c3C)c(N)c2cc1C(O)c1ccccc1` (centres undefined), for which the growth is 4.87% (active).

For `COc1cc2ncnc(Nc3ccc(F)c(Cl)c3)c2cc1OCC(=O)N1CCCCC1`, the growth was 95.3% (inactive).

Take `S=c1nc(CS)[nH]c2ccccc12`: the growth is 101% (inactive).

With `O=C1/C(=C/c2cn(-c3ccccc3)nc2-c2ccccc2)SC(=S)N1c1ccccc1`, the growth was 98.3% (inactive).

As to `O=C(c1ccc(Nc2nccc(NCCCNc3ccnc4cc(Cl)ccc34)n2)cc1)N1CCCCC1`, the growth is 34.1% (inactive).

For the compound `O=C1/C(=C/c2cn(-c3ccccc3)nc2-c2ccccc2)SC(=S)N1c1ccc(Cl)cc1`, the growth is 74.1% (inactive).

In the case of `COc1cc(/C=C2\C(=O)N(CCCCn3c4ccccc4c(=O)c4ccccc43)c3ccccc32)cc(OC)c1O`, the growth was 6.24% (active).
